Assay results from PubChem BioAssay.
For some assays here: Potency and affinity values are given separately. Records with an inconclusive call do not appear. Active and inactive are the calls of the source.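 Rule for the calls, unless noted: active = falling signal with fitted half-maximal potency no higher than twice the top valid tested dose; inconclusive = poor fit quality, or flat fit spanning -70% to -30%; inactive = potency over limit, rising signal, or flat fit inside 30%.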

Tests used:
[1] = binders of probe aFSTL3 on microarray, primary screen, stem cell growth factor project, biochemical, small-molecule microarray, fluorescence 635/667 (AID 1064); conditions: higher = more signal;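 note: measures binding of the biotinylated anti-FSTL3 antibody to printed compounds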
[2] = binders from COS7 lysate, DM2A8 probe, primary screen, torsin A project, cell lysate, small-molecule microarray, fluorescence 635/667 (AID 1065); conditions: higher = more signal, COS7 lysate expressing mutant human TOR1A
[3] = binders of probe aFGF2 on microarray, primary screen, stem cell growth factor project, biochemical, small-molecule microarray, fluorescence 635/667 (AID 1067); conditions: higher = more signal;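 note: measures binding of biotinylated aFGF2 protein to printed compounds on slides; z-score merges feature fluorescence and signal-to-noise across triplicate slides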
[4] = binders of probe aFGF10 on microarray, primary screen, stem cell growth factor project, biochemical, small-molecule microarray, fluorescence 635/667 (AID 1071); conditions: higher = more signal;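 note: score merges 667 nm spot intensity and signal to noise from triplicate slides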
[5] = target: Neurogenic locus notch homolog protein 2 (Homo sapiens) (UniProt Q04721); assay: Notch2 binders on small-molecule microarrays, primary screen, biochemical, small-molecule microarray, 635 nm fluorescence, stem cell growth factors (AID 1073); conditions: Notch2 binding, higher = more signal
Sequence of Neurogenic locus notch homolog protein 2 (Homo sapiens) (Q04721 whole entry, looked up, canonical isoform): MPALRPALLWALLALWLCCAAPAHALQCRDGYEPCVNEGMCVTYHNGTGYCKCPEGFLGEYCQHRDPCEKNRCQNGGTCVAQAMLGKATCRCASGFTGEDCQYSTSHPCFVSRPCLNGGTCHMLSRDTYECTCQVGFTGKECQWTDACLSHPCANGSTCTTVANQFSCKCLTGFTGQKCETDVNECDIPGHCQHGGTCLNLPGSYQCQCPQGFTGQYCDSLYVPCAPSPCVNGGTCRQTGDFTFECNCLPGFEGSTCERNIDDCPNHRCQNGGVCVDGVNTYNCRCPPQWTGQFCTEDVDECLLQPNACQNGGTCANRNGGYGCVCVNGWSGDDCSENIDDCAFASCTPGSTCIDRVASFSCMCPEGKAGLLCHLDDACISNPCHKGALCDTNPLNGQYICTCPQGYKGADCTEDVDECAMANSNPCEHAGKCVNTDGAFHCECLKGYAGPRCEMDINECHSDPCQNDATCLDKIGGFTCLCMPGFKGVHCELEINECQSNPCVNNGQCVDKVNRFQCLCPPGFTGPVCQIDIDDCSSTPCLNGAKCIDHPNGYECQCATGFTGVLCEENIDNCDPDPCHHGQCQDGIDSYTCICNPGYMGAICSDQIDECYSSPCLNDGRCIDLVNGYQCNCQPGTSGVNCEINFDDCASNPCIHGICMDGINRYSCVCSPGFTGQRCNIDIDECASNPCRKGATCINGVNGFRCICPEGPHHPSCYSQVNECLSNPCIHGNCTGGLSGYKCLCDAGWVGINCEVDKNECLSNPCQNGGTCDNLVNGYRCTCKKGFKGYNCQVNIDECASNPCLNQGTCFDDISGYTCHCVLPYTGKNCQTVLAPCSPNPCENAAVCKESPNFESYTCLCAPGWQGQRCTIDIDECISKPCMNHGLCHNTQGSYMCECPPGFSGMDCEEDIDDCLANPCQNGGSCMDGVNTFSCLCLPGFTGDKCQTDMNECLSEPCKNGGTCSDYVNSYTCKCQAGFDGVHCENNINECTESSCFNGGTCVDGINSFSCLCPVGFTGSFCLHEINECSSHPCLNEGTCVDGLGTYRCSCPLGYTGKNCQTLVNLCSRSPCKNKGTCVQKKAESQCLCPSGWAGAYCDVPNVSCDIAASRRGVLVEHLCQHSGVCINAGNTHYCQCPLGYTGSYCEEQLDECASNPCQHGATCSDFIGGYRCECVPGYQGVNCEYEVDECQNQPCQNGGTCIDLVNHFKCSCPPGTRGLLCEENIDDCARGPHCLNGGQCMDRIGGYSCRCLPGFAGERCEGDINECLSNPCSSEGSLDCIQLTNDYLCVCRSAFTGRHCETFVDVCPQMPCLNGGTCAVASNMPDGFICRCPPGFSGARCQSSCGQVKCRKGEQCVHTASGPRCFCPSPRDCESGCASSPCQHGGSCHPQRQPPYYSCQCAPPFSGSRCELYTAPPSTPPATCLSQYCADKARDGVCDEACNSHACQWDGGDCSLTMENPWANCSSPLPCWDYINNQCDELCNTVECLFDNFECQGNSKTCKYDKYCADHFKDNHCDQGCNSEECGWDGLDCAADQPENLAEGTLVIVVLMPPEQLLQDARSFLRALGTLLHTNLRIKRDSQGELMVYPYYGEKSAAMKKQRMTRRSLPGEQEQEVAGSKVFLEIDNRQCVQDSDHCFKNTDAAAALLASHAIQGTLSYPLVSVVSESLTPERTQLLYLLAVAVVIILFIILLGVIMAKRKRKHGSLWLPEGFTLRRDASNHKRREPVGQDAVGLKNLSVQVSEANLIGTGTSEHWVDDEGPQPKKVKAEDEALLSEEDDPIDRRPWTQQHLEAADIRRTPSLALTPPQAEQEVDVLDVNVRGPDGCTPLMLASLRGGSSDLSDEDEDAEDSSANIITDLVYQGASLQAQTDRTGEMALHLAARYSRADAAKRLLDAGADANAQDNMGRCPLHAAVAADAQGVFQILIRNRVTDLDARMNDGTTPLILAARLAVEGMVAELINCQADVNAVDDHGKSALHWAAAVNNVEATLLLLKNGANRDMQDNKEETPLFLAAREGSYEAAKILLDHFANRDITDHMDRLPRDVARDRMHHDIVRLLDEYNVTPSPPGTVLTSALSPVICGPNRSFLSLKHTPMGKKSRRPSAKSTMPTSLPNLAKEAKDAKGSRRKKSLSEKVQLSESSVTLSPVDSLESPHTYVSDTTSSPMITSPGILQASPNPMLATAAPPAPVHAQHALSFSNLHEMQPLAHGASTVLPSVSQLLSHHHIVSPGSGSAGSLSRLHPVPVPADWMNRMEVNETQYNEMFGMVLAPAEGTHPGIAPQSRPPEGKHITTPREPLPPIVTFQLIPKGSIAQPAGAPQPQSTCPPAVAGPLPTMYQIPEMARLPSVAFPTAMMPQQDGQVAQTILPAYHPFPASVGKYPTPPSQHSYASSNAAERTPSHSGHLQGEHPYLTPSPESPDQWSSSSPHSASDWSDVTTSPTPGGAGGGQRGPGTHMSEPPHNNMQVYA

[6] = target: Pro-neuregulin-1, membrane-bound isoform (Homo sapiens) (UniProt Q02297); assay: NRG1 binders on small-molecule microarrays, primary screen, psychiatric disease protein project, biochemical, small-molecule microarray, fluorescence 635/667 (AID 1075); conditions: NRG1 binding, 635 nm fluorescence, higher = more signal;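 note: score combines 667 nm spot fluorescence with signal to noise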
Sequence of Pro-neuregulin-1, membrane-bound isoform (Homo sapiens) (Q02297 whole entry, looked up, the tested form may be a part, canonical isoform): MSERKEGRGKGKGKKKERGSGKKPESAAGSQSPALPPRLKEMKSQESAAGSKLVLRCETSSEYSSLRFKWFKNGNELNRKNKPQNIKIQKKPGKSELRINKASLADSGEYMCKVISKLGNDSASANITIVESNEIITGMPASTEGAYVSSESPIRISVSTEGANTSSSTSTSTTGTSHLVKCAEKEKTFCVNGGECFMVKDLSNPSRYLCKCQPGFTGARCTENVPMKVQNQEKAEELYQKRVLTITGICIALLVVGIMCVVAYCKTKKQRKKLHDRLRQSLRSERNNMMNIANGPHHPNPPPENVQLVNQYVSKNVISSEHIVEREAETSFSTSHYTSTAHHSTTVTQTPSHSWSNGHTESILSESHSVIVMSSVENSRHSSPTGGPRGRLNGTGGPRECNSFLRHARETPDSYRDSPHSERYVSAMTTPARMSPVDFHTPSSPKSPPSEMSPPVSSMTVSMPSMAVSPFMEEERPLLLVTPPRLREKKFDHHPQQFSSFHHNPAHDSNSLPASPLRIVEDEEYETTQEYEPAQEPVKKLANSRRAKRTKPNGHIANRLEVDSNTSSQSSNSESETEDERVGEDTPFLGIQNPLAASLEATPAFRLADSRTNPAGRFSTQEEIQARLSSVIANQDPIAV

[7] = system: Neuregulin-1 EGF-like domain; assay: binders of neuregulin-1 EGF-like domain, primary screen, biochemical, small-molecule microarray, 635 nm fluorescence (AID 1081); conditions: small-molecule microarray binding, higher = more signal;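 note: binding of the protein to compounds printed on small-molecule microarray slides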
[8] = FRG1 promoter luciferase signal modulators, primary screen, FRG1 inhibition for FSHD, cell-based, C2C12 myotubes, firefly/Renilla luciferase, luminescence (AID 1084); conditions: higher = more signal, called active from +8 up or from −8 down
[9] = binders of probe aFST on microarray, primary screen, stem cell growth factor project, biochemical, small-molecule microarray, fluorescence 635/667 (AID 1086); conditions: higher = more signal;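 note: score merges 667 nm fluorescence with signal-to-noise of each printed compound spot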
[10] = binders of probe aHhip on microarray, primary screen, stem cell growth factor project, biochemical, small-molecule microarray, fluorescence 635/667 (AID 1087); conditions: higher = more signal;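 note: score merges spot fluorescence at 667nm with spot signal to noise ratio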
[11] = system: PRMT1 (protein arginine N-methyltransferase 1); assay: PRMT1 binders on small-molecule microarrays, primary screen, biochemical, small-molecule microarray, 635 nm fluorescence (AID 1088); conditions: small-molecule microarray binding, higher = more signal;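 note: binding of Prmt1 protein to compounds spotted on small-molecule microarray slides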
[12] = yeast growth modulation, basal conditions, primary screen, YJM789 clinical isolate, OD600, 24 h (AID 1089);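 note: growth of clinical yeast isolate S. cerevisiae YJM 789 seeded 1000 cells per well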; conditions: S. cerevisiae YJM789 growth, higher = more signal, called active from +8 up or from −8 down
[13] = fission yeast growth modulation, primary screen, strain 972, OD600, 24 h, no modulator (AID 1090);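 note: basal condition with compound alone and no growth modifier present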; conditions: S. pombe 972 growth, higher = more signal, called active from +8 up or from −8 down
[14] = S. cerevisiae growth modulation with rapamycin, primary screen, strain BY4716, OD600, 96 h (AID 1091); conditions: higher = more signal, called active from +8 up or from −8 down
[15] = target: Torsin-1A-interacting protein 2 (Homo sapiens) (UniProt Q8NFQ8); assay: LULL1 binders on small-molecule microarray, primary screen, cell lysate, human LULL1 lysate, 635/667 nm fluorescence (AID 1092); conditions: hLULL1 lysate binding, 635 nm fluorescence, higher = more signal;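 note: probe is lysate of COS7 cells overexpressing human LULL1; score merges per-feature 667 nm fluorescence with signal-to-noise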
Sequence of Torsin-1A-interacting protein 2 (Homo sapiens) (Q8NFQ8 whole entry, looked up): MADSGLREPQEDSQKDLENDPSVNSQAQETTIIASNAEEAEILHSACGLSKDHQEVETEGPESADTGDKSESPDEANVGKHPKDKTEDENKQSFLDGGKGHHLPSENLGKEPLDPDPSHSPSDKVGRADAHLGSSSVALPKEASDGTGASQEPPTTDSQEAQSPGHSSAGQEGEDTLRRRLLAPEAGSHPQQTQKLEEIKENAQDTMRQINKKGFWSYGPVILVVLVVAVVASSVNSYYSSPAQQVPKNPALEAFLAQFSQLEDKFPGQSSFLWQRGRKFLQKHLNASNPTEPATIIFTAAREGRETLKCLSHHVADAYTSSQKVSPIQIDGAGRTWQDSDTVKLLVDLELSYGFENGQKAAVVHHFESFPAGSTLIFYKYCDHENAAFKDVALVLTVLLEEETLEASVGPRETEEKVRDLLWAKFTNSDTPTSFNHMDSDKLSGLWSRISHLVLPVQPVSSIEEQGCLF

[16] = E. coli growth modulation, two-sided OD650, primary screen, E. coli filamentation project, strain DRC41, 24 h (AID 1093); conditions: OD650, 24 h, higher = more signal, called active from +8 up or from −8 down;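 note: MC1000 strain lacking acrAB efflux and sulA so SOS filamentation is blocked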
[17] = Cryptococcus neoformans growth inhibition, dose response, Alamar Blue, cherry-picks (AID 686998)
[18] = inducers of Cryptococcus neoformans cell lysis, dose response, AK release luminescence, cherry-picks (AID 687000;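 active = fitted dose curve reaches 40% lysis signal rise at or below the highest valid concentration tested for that sample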;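 note: luminescent detection of adenylate kinase leaking from lysed yeast; 0% = median neutral control signal and 100% = double that signal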)
[19] = HepG2 cell cytotoxicity, dose response, cytotoxicity control, cherry-picks, set 2 (AID 687002;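 active = a dose-response fit showing signal loss, with half-maximal concentration no higher than twice the top tested dose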)

CCCCCN1CC=CC23O[C@@H]4/C=C\CCC(C)OC(=O)C4[C@H]2C(=O)N(CCO)[C@@H]3C1=O (stereo partly drawn)
composite z-score [1]: 0.767 | composite z-score [2]: 2.14 | composite z-score [3]: -0.216 | composite z-score [4]: -0.807 | composite z-score [5]: -0.762 | composite z-score [6]: 0.77 | composite z-score [7]: 1.13 | z-score [8]: 0.569 (inactive) | composite z-score [9]: -0.639 | composite z-score [10]: -0.16 | composite z-score [11]: -0.754 | z-score [12]: -0.139 (inactive) | z-score [13]: -1.24 (inactive) | z-score [14]: -0.0531 (inactive) | composite z-score [15]: 1.45 | z-score [16]: 2.35 (inactive)

C=CC[C@@]1(C(=O)NCc2ccccc2)N=C(c2ccc(OCCCO)cc2)O[C@@H]1c1ccccc1
composite z-score [1]: 1.17 | composite z-score [2]: 0.945 | composite z-score [3]: -0.0778 | composite z-score [4]: -0.523 | composite z-score [5]: -0.347 | composite z-score [6]: 1.61 | composite z-score [7]: 0.845 | z-score [8]: -2.56 (inactive) | composite z-score [9]: 0.3 | composite z-score [10]: -0.191 | composite z-score [11]: 1.29 | z-score [12]: -2.54 (inactive) | z-score [13]: -4.81 (inactive) | z-score [14]: 12.3 (active) | composite z-score [15]: 3.19 | z-score [16]: 2.92 (inactive)

CC(=O)OC(C/C=C\B1OC(C)(C)C(C)(C)O1)c1ccccc1 (stereo not drawn)
composite z-score [1]: 0.696 | composite z-score [2]: 0.0193 | composite z-score [3]: -0.038 | composite z-score [4]: -1.06 | composite z-score [5]: -0.542 | composite z-score [6]: -0.451 | composite z-score [7]: -0.679 | z-score [8]: -1.52 (inactive) | composite z-score [9]: -0.0273 | composite z-score [10]: -0.353 | composite z-score [11]: -0.0413 | z-score [12]: -2.82 (inactive) | z-score [13]: -4.32 (inactive) | z-score [14]: -3.49 (inactive) | composite z-score [15]: -0.126 | z-score [16]: -3.15 (inactive)

CS(=O)(=O)c1ccc(-c2cnc3c(NC=O)cc(-c4ccsc4)cn23)cc1
outcome [17]: inactive | outcome [18]: inactive | outcome [19]: inactive

COCCCNC(=O)[C@@]1(CCS(=O)(=O)c2ccccc2)N=C(c2ccc(OCCCO)cc2)O[C@H]1c1ccccc1CN=[N+]=[N-]
composite z-score [1]: 1.06 | composite z-score [2]: 0.865 | composite z-score [3]: 0.331 | composite z-score [4]: 1.12 | composite z-score [5]: 1.25 | composite z-score [6]: 1.01 | composite z-score [7]: 1.22 | z-score [8]: -0.891 (inactive) | composite z-score [9]: 1.25 | composite z-score [10]: 0.0515 | composite z-score [11]: 1.54 | z-score [12]: -1.61 (inactive) | z-score [13]: -1.21 (inactive) | z-score [14]: 0.468 (inactive) | composite z-score [15]: 2.65 | z-score [16]: 2.4 (inactive)

C=CCOC(=O)[C@H]1[C@@H]2C(=O)O[C@@H](c3ccccc3)[C@@H](c3ccccc3)N2[C@@H](c2ccc(OCCOC(=O)[C@H]3C[C@H]4C(=O)N5CCC[C@H]5C(=O)N4[C@H]3c3cccc(OCCO)c3)cc2)[C@]12C(=O)Nc1ccccc12
composite z-score [1]: -0.113 | composite z-score [2]: 0.984 | composite z-score [3]: -0.147 | composite z-score [4]: 0.363 | composite z-score [5]: 0.0945 | composite z-score [6]: 1.06 | composite z-score [7]: 1.24 | z-score [8]: 0.176 (inactive) | composite z-score [9]: 0.406 | composite z-score [10]: -0.182 | composite z-score [11]: 1.53 | z-score [12]: 0.766 (inactive) | z-score [13]: -0.347 (inactive) | z-score [14]: 2.43 (inactive) | composite z-score [15]: 2.04 | z-score [16]: 1.83 (inactive)
